# From PubChem BioAssay
# Beta apoptosis – inhibitors of cytokine-induced beta cell apoptosis, primary screen, luminescence. INS-1E cytokine-induced death, ATP luminescence, 48 h; percent of positive-control rescue, neutral wells zero. protection from apoptosis, % (no concentration beside the values). 300,000 tested, 0.8% active. AID 435005, 2010;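 active = Every replicate reaches about 75%, or at least half do and their mean reaches it too, limit read from the data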;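 also: higher means more ATP so stronger rescue from cytokine killing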
# MPTP inh – mitochondrial permeability transition pore inhibitors, primary screen, biochemical, isolated mouse mitochondria, absorbance. Ca2+ swelling absorbance, 30 min. inhibition, % at 10 µM. 360,000 tested, 1.4% active. AID 602449, 2012;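 active = inhibition of 50% or more, scaled per plate between neutral and stimulator controls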
# CSC inhib – cancer stem cell viability inhibitors, primary screen, luminescence; cancer stem cell-like cells viability; inhibition, % at 7.5 µM; 300,000 tested, 1.1% active; in the data active = inhibition above about 75%; tested in HMLE shEcad cells
# Mdm2 MdmX PPI – inhibitors of human Mdm2-MdmX association, primary screen, cell-based, luminescence, split luciferase, SaOS-2, uHTS; SaOS-2 split-luciferase Mdm2/MdmX complementation; inhibition, % at 8 µM; 330,000 tested, 3% active;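 active = inhibition of at least 50% at 8 µM in the primary screen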
# Target sequence (O15151 whole entry, looked up): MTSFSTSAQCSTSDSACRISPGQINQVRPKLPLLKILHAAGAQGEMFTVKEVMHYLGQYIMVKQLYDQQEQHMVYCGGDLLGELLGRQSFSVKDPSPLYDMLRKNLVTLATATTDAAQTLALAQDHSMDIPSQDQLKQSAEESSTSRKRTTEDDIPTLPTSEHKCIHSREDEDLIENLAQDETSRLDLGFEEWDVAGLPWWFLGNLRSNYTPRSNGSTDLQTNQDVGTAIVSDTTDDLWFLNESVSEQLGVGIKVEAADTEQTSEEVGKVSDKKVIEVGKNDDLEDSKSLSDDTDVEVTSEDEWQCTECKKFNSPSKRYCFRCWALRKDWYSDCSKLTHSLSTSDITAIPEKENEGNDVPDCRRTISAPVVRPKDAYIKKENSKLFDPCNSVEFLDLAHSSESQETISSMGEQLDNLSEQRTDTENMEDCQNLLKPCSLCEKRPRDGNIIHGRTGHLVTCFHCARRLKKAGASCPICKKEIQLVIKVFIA
# Target sequence (Q00987 whole entry, looked up): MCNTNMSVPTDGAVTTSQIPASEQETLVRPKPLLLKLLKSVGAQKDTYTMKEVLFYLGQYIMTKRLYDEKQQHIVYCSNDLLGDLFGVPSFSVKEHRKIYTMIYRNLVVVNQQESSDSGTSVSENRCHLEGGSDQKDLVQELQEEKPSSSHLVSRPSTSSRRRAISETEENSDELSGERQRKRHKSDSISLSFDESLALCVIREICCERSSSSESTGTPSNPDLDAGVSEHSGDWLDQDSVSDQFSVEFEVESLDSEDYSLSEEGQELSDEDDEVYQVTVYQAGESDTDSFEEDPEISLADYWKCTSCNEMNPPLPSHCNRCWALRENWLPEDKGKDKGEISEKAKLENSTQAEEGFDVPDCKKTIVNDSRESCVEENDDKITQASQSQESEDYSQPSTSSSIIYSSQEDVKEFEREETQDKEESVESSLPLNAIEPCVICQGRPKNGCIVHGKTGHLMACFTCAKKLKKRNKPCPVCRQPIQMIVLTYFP
# SKKanGAS inh – S. pyogenes SKKanGAS growth inhibitors in kanamycin, primary screen, streptokinase expression inhibitor project, SKKanGAS strain, BacTiter-Glo luminescence; 300,000 tested, 1.3% active; 6 h; AID 1662, 2009; inhibition, % at 7.5 µM;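 active = mean replicate score, as percent of positive control median, at least 50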;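 also: strain carries kanamycin resistance gene driven by streptokinase promoter and grows in 40 µg/ml kanamycin; loss of luminescence reflects streptokinase promoter inhibition or plain growth inhibition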
# Calb FLC – C. albicans growth inhibition with fluconazole, primary screen, CaCi-2 strain, Alamar Blue fluorescence; C. albicans CaCi-2 (fluconazole-resistant clinical isolate) + fluconazole, 48 h; growth inhibition, % (no concentration beside the values); 300,000 tested, 0.57% active; AID 1979, 2009;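 active = growth inhibition above about 58% in most replicates, limit read from the data, passing the limit was not always enough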;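 also: all wells also contain fluconazole at 8 µg/ml as a sub-toxic cotreatment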
# Mdm2-MdmX conf – Mdm2-MdmX complex disruptors, retested hits, confirmation, luminescence, single concentration; shares compounds with Mdm2 MdmX PPI; AID 489028, 2010; inhibition, % at 8 µM; Mdm2-MdmX binding, luminescent assay; 10,000 tested, 55% active; in the data active = inhibition above about 40%
# Full FLuc ctr – full-length luciferase signal inhibition, confirmation, counter-screen for Mdm2/MdmX interaction inhibitor project, cell-based, single concentration, SaOS-2; shares compounds with Mdm2 MdmX PPI; SaOS-2 full-length luciferase counterscreen, luminescence; inhibition, % at 8 µM; 6,200 tested, 77% active; AID 504607, 2011;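 active = mean inhibition at 8 µM reaching about 37%, which flags the compound as non-specific, limit read from the data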;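 also: p53-null SaOS-2 cells with luciferase driven by a doxycycline-inducible promoter; compound on cells about two nights before reading with doxycycline added after day one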
# Hits are given with their value; – = inactive; · = no result shown. In the library only some 5.4% were active in any assay of this set; here they are far more common.
SMILES,Beta apoptosis,MPTP inh,CSC inhib,Mdm2 MdmX PPI,SKKanGAS inh,Calb FLC,Mdm2-MdmX conf,others
COC(=O)c1ccccc1NC(=O)c1nc(S(=O)(=O)Cc2ccccc2)ncc1Cl,99,–,100,98,58,–,91,Full FLuc ctr=67
Cc1ccc(C(=O)c2cnc3ccccc3c2-c2ccccc2)cc1,–,–,–,56,–,–,–,
CC(=O)c1cccc(N=Cc2c(O)c3ccccc3oc2=O)c1,–,–,–,–,–,–,·,
O=C(Nc1ccc(O)cc1C(=O)O)c1cccs1,–,–,–,–,–,–,·,
CC(C)(C)n1nnnc1C(c1cccs1)N(Cc1ccc(Cl)cc1)CC1CCCO1 (configuration not stated),–,–,–,56,–,–,57,Full FLuc ctr=70
Cc1ccc(C)c(NC(=O)COC(=O)c2ccc(S(=O)(=O)N3CCCC3)cc2)c1,·,–,·,·,·,·,·,
COc1ccc(C)cc1NS(=O)(=O)c1ccc(NC(=O)CN(c2cc([N+](=O)[O-])ccc2C)S(C)(=O)=O)cc1,112.0,–,92.7,70.3,–,–,63.3,Full FLuc ctr=51.0
CCOc1ccc(C(=O)Nc2ccc(NC(=O)c3cccs3)cc2)cc1[N+](=O)[O-],–,–,–,54,–,–,–,
Cc1nc(-c2ccncc2)sc1C(=O)Nc1ccc(Br)cc1,–,–,–,–,–,–,·,
Cc1cccc(NS(=O)(=O)c2cc(NC(=O)CC(=O)c3ccc([N+](=O)[O-])cc3)ccc2C)c1,·,·,·,·,–,–,·,
COc1ccc2cc3c(N)nn(C(=O)C4CCC(C(C)(C)C)CC4)c3nc2c1 (configuration not stated),–,–,–,94,93,–,88,Full FLuc ctr=–
CCOC(=O)c1ccc(NC(=O)COc2ccccc2CNCCc2ccccc2)cc1,–,–,–,62.8,–,–,–,
COc1ccc(/C(C)=N/NC(=S)Nc2cc(C)ccc2C)cc1,–,–,–,–,–,–,·,
Cc1ccc(NC(=S)N2CCN(C(=O)c3ccccc3)CC2)c(C)c1,–,–,–,–,–,–,·,
COc1ccc(/C=C2\N=C(SC)N(c3ccccc3OC)C2=O)cc1,–,–,–,98,–,–,94,Full FLuc ctr=47
Cn1c(CC(=O)Nc2ccc(Cl)c(Cl)c2)n[nH]c1=S,–,–,–,–,–,–,·,
Cc1ccc(Cl)cc1N1CCN(C(=O)c2cc3c(=O)n(C)c4ccccc4c3n2C)CC1,–,–,–,97.6,–,–,86.2,Full FLuc ctr=66.9
O=c1c2ccccc2sn1-c1cccc(Cl)c1,·,–,·,·,·,·,·,
Cn1c(/C=C/c2cccc([N+](=O)[O-])c2)c([N+](=O)[O-])c(=O)n(C)c1=O,–,–,–,84,–,94,52,Full FLuc ctr=43
CSc1nc(Cl)cc(N(CCO)CCO)n1,–,–,–,–,–,–,·,
Cc1ccc(C(=O)COC(=O)c2n[nH]c(=O)c3ccccc23)cc1,–,–,–,–,–,–,·,
COc1ccc(CCN2C(=O)/C(=C\c3ccco3)SC2=S)cc1OC,·,–,·,74.6,–,–,46.9,Full FLuc ctr=78.6
